# Rows were chosen to be rich in hits. Some 4.6% of all compounds tested hit in one or more screens of this group.
# D1 PAM – enhances dopamine response at the human D1 receptor; AID 504651; HEK293 TREx D1 cells, calcium flux, dopamine EC20 potentiation; hit rate 0.036% among 360,000; potentiation, % at 10 µM; P21728; in the data active = potentiation above about 30%; also: 0% is about no effect
# D1 agonist – human D1 receptor agonism; HEK293 T-REx D1 cells, calcium flux, agonist mode; activation, % at 2 µM; hit rate 1% among 360,000; AID 504660; also: 0% is about no effect
#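 Agonism was scored from calcium flux recorded over 180 s (1 read/s) after pintool compound addition, following a 10-cycle baseline. Cells were inducible force-coupled HEK293 TREx D1, plated overnight at 30 C and loaded with no-wash calcium dye.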
# TRHR PAM – allosteric enhancers of human TRH receptor. P34981. TRHR cells, fluo-8 calcium fluorescence, EC20 TRH enhancement. enhancement, % at 2 µM. hit rate 0.66% among 360,000; in the data active = enhancement above about 30%; also: 0% is about no effect
# Target sequence (P34981 whole entry, looked up): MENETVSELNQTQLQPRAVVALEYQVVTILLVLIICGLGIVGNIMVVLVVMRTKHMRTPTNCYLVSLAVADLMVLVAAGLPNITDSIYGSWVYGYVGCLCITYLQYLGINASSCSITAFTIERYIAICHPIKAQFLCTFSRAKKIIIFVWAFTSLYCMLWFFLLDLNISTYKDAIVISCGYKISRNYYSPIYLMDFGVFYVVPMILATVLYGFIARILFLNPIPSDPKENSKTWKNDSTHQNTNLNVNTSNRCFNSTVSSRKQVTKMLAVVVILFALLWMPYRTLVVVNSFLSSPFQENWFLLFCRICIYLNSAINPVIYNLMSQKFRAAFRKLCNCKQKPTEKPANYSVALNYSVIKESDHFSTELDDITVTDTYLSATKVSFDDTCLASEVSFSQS
#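 TRHR-expressing cells loaded with fluo-8 calcium dye were read kinetically (ex 480/em 530) during compound addition, then stimulated with an EC20 of TRH (10 nM final). Enhancement of the Gq-mediated intracellular calcium response was scored.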
# TRHR agonist – agonists of human TRH receptor; P34981; TRHR cells, calcium flux fluo-8, FDSS agonist mode; activation, % at 2 µM; hit rate 0.18% among 360,000; also: 0% is about no effect
#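 TRHR-expressing cells loaded with fluo-8 calcium dye; 23 nL library compound pin-transferred, kinetic FDSS fluorescence (Ex 480/Em 530) recorded about 180 s for agonist-induced calcium release, before a 10 nM TRH EC20 addition for potentiator mode.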
# D1 antagonist – human D1 dopamine receptor antagonism | activity change, negative = inhibition, % at 10 µM | HEK293 TREx D1 cells, calcium flux, dopamine EC80; active compounds read low | hit rate 3.2% among 360,000; in the data active = activity change below about -30%; also: % is scaled to controls: 0 for no effect and ±100 for the full control effect
#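 Compound effects on dopamine-evoked calcium signalling were measured in tetracycline-induced HEK293 Trex D1 cells. Dopamine at EC80 followed a 180 s compound pre-read, and fluorescence was tracked kinetically for 180 s more.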
# Active calls of the source: *; ! = not active in a repeat. Rule as the data show it, unless noted: active = activation above about 30%; inactive = the rest.
SMILES,D1 PAM,D1 agonist,TRHR PAM,TRHR agonist,D1 antagonist
COc1ccc(OC)c(-c2cc(C(=O)N3CCOCC3)no2)c1,-5,0,37*,-1,0
COc1ccc(C)cc1NC(=O)c1cc(S(=O)(=O)NCCC2=CCCCC2)ccc1F,-1,2,7,1,5
CC(=O)c1ccc(C(=O)N2CCc3c([nH]c4ccccc34)C2c2ccccn2)s1 (stereo unspecified),-2,1,-2,-1,-31*
Cc1ccccc1NC(=O)Cn1c([N+](=O)[O-])cnc1C,-4,0,-3,1,-47*
Cc1ccc(C(=O)C(C)OC(=O)c2ccccc2[N+](=O)[O-])cc1 (stereo unspecified),5,4,4,0,-12
O=C1/C(=C\c2ccc(O)c(O)c2)SC(=S)N1Cc1ccccc1,5,78*,-2,-1,-4
CC1Cc2cc(S(=O)(=O)NCc3ccccc3Cl)ccc2N1C(=O)C1CCC1 (stereo unspecified),-4,5,3,0,-80*
CN(CC(=O)Nc1ccccc1Cl)C(=O)C1CCN(C(=O)c2ccc(F)cc2)CC1,-5,2,-5,0,8
CCOC(=O)CSc1nc2sc3c(c2c(=O)n1-c1ccc(OCC)cc1)CCN(C)C3,-8,30*,3,9,6
OC(CNC1Cc2ccccc2C1)COc1ccc(Cl)cc1 (stereo unspecified),-3,40*,2,1,16
O=c1c2c(-c3ccc(Cl)cc3)csc2nc2n1CCC2,1,0,6,0,0
CC(Oc1cccc(Cl)c1)C(=O)Nc1ccc(S(=O)(=O)NC2=NCCCCC2)cc1 (stereo unspecified),2,17,7,1,3
N#Cc1c(-c2ccc(Cl)cc2)ccn2nc(C3CCCCC3)nc12,-4,-3,-4,2,-31*
COc1cccc(CNC(=O)c2cc(C)nc3ccccc23)c1,-6,3,10,-1,-39*
CC(C)(C)c1ccc(-n2ncc3c2CCCC3NC(=O)CCN2CCCCC2=O)cc1 (stereo unspecified),1,7,17,1,-5
O=S(=O)(Nc1ccc(N2CCOCC2)nn1)c1ccccc1,-2,2,13,0,-47*
O=C(Nc1ccc(Cl)cc1)c1cc2c(cc1O)[nH]c1ccccc12,-10,19,-8,3,-38*
NC(=NCc1ccccc1)c1cccc([N+](=O)[O-])c1,-5,3,5,2,9
Cc1ccc(CCNC(=O)C2CCC(=O)N2CCc2ccccc2)cc1 (stereo unspecified),-6,2,-9,0,6
CC(C)c1nnc(NC(=O)c2cc3cc(Br)ccc3oc2=O)s1,0,0,-2,0,-2
CC(=O)Nc1ccc(NC(=O)COc2ccc(-c3ccc(C#N)cc3)cc2)cc1,-12,1,-5,0,-4
CC(=O)c1sc2nc(SCC(=O)NCCc3ccccc3)[nH]c(=O)c2c1C,-2,1,-2,0,-7
COc1ccc(-c2cc(C(F)(F)F)nc(NCc3ccccc3)n2)cc1OC,0,1,-4,0,7
O=C(CN(c1ccccn1)S(=O)(=O)c1ccccc1)Nc1ccccc1,-2,3,39*,1,-5
CCOC(=O)c1nn(-c2ccccc2)c(=O)c(C#N)c1C,-3,-1,0,0,7
SMILES,D1 PAM,D1 agonist,TRHR PAM,TRHR agonist,D1 antagonist
O=C(COC(=O)COc1ccc(Cl)cc1)NC1CCCCC1,-4,0,-1,1,14
N#CCCn1c(=O)n(CCC#N)c2ccccc21,-8,1,-6,0,-38*
N#Cc1ccc(-c2ccc(OCC(=O)Nc3cccnc3)cc2)cc1,-7,20,-2,1,-45*
CCOC(=O)Cc1nnc(NC(=O)CSc2ccc(Cl)cc2)s1,-2,10,-3,1,-32*
C=CCc1cccc(CNc2nc3ccccc3n2CCN2CCOCC2)c1O,-1,5,-2,1,-4
COc1ccccc1NC(=O)CSc1n[nH]c(-c2cccnc2)n1,1,0,0,0,5
COC(=O)CN1C(=S)N(c2ccc(OC)cc2)C(=O)/C1=C/c1ccc(OC)cc1,1,6,3,1,-4
CCN(C(=O)COC(=O)c1ccc(OC)c(S(=O)(=O)N2CCCc3ccccc32)c1)C1CCS(=O)(=O)C1 (stereo unspecified),0,1,2,0,2
O=C(Nc1ccc(F)cc1)C1CCN(S(=O)(=O)c2ccc3c(c2)CCCN3C(=O)C2CCC2)CC1,-6,0,-2,0,-22
COCCCN1CCN(C2Cc3ccccc3Sc3ccc(Cl)cc32)CC1 (stereo unspecified),-18,4,2,1,-86*
COCCCn1c(=O)c2sccc2n2c(CCCC(=O)NCc3ccc(OC)cc3)nnc12,-2,4,1,0,-31*
Cc1cccc(NC(=O)Cc2csc(COc3cccc(C)c3)n2)c1,0,0,-16,-1,1
CCS(=O)(=O)c1ncc(Cl)c(C(=O)Nc2ccc(S(=O)(=O)N(C)c3ccccc3)cc2)n1,-18,2,-11,1,-61*!
Cc1ccc(C)c(OCCC(=O)OCC(=O)NC2CC2)c1,1,3,6,0,-20
Cc1cc(NCc2ccccc2)nc(N2CCOCC2)n1,-7,2,-1,0,-91*
COCCNC(=S)N(CCCO)Cc1cc2cc3c(cc2[nH]c1=O)OCCO3,1,6,-3,0,-5
Cc1cccc(C)c1NC(=O)Nc1ccc(S(N)(=O)=O)cc1,-4,1,-2,1,-2
Cc1ccc(-c2cn3c(=O)cc(C)[nH]c3n2)cc1,-1,1,0,0,-40*
COC(=O)c1cccc(-n2c(C)cc(C=O)c2C)c1,-4,3,-5,-2,-30*
O=C(Cn1cc([N+](=O)[O-])cn1)NCc1cc2ccccc2[nH]1,-8,0,-10,0,-1
Cc1cc(SCC(=O)OCC(=O)NC(C)c2ccccc2)c(C)cc1Br (stereo unspecified),-1,8,14,0,-41*
Cc1ccc(-c2noc(COc3ccc(Br)c(C)c3)n2)cc1,-7,12,-1,1,-4
COc1ccc2c(c1OC)C(=O)N1c3ccccc3COC21 (stereo unspecified),-4,-1,25,0,-6
Cc1cc2n(n1)C(c1ccccc1Cl)Nc1ccccc1-2 (stereo unspecified),-3,2,1,-1,-8
CC(C)(C)C(=O)NC(=S)NNC(=O)c1sc2ccccc2c1Cl,56*,446*,4,-2,46
CCOc1ccccc1NC(=O)c1ccc2c(c1)C(=O)N(CC1CCCO1)C2=O (stereo unspecified),-1,6,2,-1,-26

# Compound activity (PubChem)
